According to PubChem BioAssay AID2796 (The Scripps Research Institute Molecular Screening Center, 2010):
Among all 320,000 compounds or so, about 8,000 (2.5%) were called active. This is one part of a sample in which actives are shown more often than they occur. No stated cut-off is given here; in the data, active means activation above about 47%; inactive means the rest.

The molecules below were run against Aryl hydrocarbon receptor (Homo sapiens) (UniProt P35869) (assay: AHR activators, primary screen, cell-based, luminescence, luciferase reporter, human (AID 2796;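 further: 0% = vehicle wells and 100% = reference agonist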)). Details: AHR-responsive luciferase reporter cells, at 5 µM, hits give high values.
Aryl hydrocarbon receptor (Homo sapiens), sequence (P35869 whole entry, looked up): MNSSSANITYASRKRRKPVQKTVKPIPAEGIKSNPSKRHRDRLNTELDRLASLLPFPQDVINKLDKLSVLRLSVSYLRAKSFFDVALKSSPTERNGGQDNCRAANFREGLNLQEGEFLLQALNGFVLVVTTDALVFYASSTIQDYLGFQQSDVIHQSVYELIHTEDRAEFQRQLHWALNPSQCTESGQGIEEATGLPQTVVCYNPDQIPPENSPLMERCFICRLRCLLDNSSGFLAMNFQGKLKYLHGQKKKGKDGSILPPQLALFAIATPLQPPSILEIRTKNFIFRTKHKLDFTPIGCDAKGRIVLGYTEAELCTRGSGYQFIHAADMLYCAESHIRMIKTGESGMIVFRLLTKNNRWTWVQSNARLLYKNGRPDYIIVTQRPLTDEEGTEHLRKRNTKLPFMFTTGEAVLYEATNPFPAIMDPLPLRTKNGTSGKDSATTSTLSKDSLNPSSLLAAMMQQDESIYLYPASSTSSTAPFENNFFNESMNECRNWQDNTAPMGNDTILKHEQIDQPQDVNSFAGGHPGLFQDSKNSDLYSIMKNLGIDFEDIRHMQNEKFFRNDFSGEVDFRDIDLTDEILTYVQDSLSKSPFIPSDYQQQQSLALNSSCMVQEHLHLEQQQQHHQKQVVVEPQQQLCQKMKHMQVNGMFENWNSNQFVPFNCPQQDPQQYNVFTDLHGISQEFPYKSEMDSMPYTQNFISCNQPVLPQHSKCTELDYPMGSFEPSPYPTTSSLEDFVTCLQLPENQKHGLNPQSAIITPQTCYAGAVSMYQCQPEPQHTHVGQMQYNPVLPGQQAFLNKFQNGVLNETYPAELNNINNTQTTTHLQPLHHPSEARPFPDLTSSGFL

activation, active:
COc1cc(NC(=O)COC(=O)CSc2ccc3ccccc3c2)c(C)cc1[N+](=O)[O-] 60%
O=C(NCc1ccco1)c1cccn2c(=O)c3c4c(sc3nc12)CCCC4 48.2%
CCn1c2ccccc2c2cc(NC(=O)COC(=O)c3ccccc3Br)ccc21 62.5%
Cc1cc(SCC(=O)NCCN2C(=O)CSC2=O)nc2ccccc12 55.3%
C=CCOc1c(Br)cc(/C=N\n2nnnc2N)cc1OC 115%
O=C(Nc1ccc(-c2csc(Nc3cccc(C(F)(F)F)c3)n2)cc1)c1cccc(C(F)(F)F)c1 114%
CSc1ccccc1-c1nnc(-c2ccc(Cl)cc2)o1 52.9%
O=C(NCCCn1ccnc1)Nc1ccc(Cl)cc1Cl 69.2%
NS(=O)(=O)c1ccc(-c2ccc(/C=C3\SC(=O)NC3=O)o2)cc1 125%
C/C(=N/NC(=O)c1ccc(Br)o1)c1ccc(C)o1 52.7%
O=C(Nc1cccc(S(=O)(=O)N2CCCCC2)c1)c1ccc2c(c1)OCO2 56%
COc1ccc(Cl)cc1C(=O)Nc1ccc(N(C)C(C)=O)cc1 81.3%
CCN(CC)c1ccc2cc(C(N)=O)/c(=N\NC(=O)c3ccncc3)oc2c1 78%
COc1ccc(OC)c(-c2csc(-c3cccs3)n2)c1 121%
C=CCNc1nc(Nc2ccc(Cl)cc2)nc(OC)n1 52.8%
Cc1ccc(Nc2nc(CSc3nnnn3-c3ccccc3)cc(=O)[nH]2)cc1 73.4%
Brc1c(CSc2nncc3ccccc23)nc2ccccn12 48.9%

activation, inactive:
CC(C)c1ccc(NC(=S)NC2CC3C=CC2C3)cc1 (stereo not drawn) 7.48%
COc1cccc(NC(=S)N(CCc2c(C)[nH]c3ccccc23)Cc2ccco2)c1 12%
O=C1C2C3C=CC(C4CC34)C2C(=O)N1c1nccs1 (stereo not drawn) 0.87%
CC(C)n1ncc2c(C(=O)NCc3ccccc3CN(C)C)cc(C3CC3)nc21 2.81%
O=C(O)c1ccccc1C(=O)Nc1nc(-c2ccccc2)cs1 1.84%
COc1ccc(CCOC2OC(CO)C(OC(=O)/C=C/c3ccc(O)c(OC)c3)C(O[C@H]3O[C@@H](C)[C@H](O)[C@@H](O)[C@H]3O)C2O)cc1O (stereo partly drawn) 1.88%
O=C1NC(c2ccccc2)CCC1(Cl)Cl (stereo not drawn) 0.32%
O=C(Nc1cccc(F)c1)c1cc(-c2ccco2)nc2ccccc12 33.2%
COc1cccc(OC)c1C(=O)Nc1c(C(=O)N2CCN(c3ccccn3)CC2)oc2ccccc12 -3.46%
CCc1ccc(NC(=O)c2ccc(Cn3cc([N+](=O)[O-])cn3)cc2)cc1 3.58%
COc1ccc2c(Cl)c(C(=O)NCc3ccco3)sc2c1 -3%
COc1cccc(-c2nnc(SCCOc3ccc4c(C)cc(=O)oc4c3)o2)c1 -2.36%
O=C(Oc1c(-c2ccco2)oc2ccccc2c1=O)c1cccnc1 2.09%
CCC(=O)Nc1sc(C(=O)Nc2ccccc2)c(C)c1C(=O)OC -2.8%
CC(=O)NCCc1nc2cc(NC(=O)c3ccccc3)ccc2n1C 5.94%
CC1(C)CC(CC(=O)O)C(=O)O1 (stereo not drawn) -2.54%
COc1ccc(N(C(=O)CNC(=O)c2ccco2)C(C(=O)NCC2CCCO2)c2ccccc2)cc1Cl (stereo not drawn) -0.46%
CC(C)(C)OC(=O)CNC(=O)c1[nH]cnc1C(=O)N[C@@H](CCCCN)C(=O)OC(C)(C)C 0.13%
CSCCC(Nc1ccc(S(=O)(=O)N2CCOCC2)cc1[N+](=O)[O-])C(=O)OCC(=O)N(C(C)C)C(C)C (stereo not drawn) -0.88%
Cc1sc2ncn(CC(=O)NCCCC(=O)N3CCN(c4ccccc4F)CC3)c(=O)c2c1C -0.77%
COCC1CCCN(Cc2cn[nH]c2-c2cc3ccccc3o2)C1 (stereo not drawn) 4.44%
O=C(Nc1cccnc1)c1ccc(Cl)c([N+](=O)[O-])c1 -0.85%
N#CC1=C(N)Oc2c(ccc3cccnc23)C1c1ccncc1 (stereo not drawn) -0.63%
O=C(NNC(=S)Nc1ccc(Br)cc1Cl)c1ccco1 2.47%
C=CCc1cccc2cc(C(=O)Nc3ccc(NC(C)=O)cc3)c(=O)oc12 16.9%
COC(=O)c1sccc1NC(=O)c1ccc(Cl)cc1 37.4%
C[C@@H](Nc1nc(-c2ccccc2)nc2c1oc1ccccc12)C(=O)O 16.4%
O=C(/C=C/Sc1ncn[nH]1)c1ccc(Cl)cc1 0.35%
COc1ccc(NC(=O)CNc2cc(S(=O)(=O)N3CCOCC3)ccc2N2CCOCC2)c(OC)c1 -1.67%
CCN(CC)S(=O)(=O)c1ccc(N2CCCC2)c(NC(=O)c2ccc([N+](=O)[O-])o2)c1 0.5%
Cc1c(/C=N\NC(=O)c2cc3ccccc3o2)c2ccccc2n1C 26.2%
Cn1c(=NC(=O)c2cnccn2)sc2ccccc21 13.9%
CCOc1ccc2[nH]c(C(=O)N/N=C/c3cccc(OC)c3OC)cc2c1 33%
O=C(CCC(=O)c1cccs1)Nc1nc2ccccc2s1 38%
Cc1ccc(Nc2nc(N3CCOCC3)nc(N3CCOCC3)n2)cc1Cl 12.7%
COc1cc(C=NNC(=O)c2cccnc2)ccc1OC(=O)c1ccccc1F 7.39%
CC(C)(C)C(=O)OCc1nc(-c2ccc(O)c(O)c2)cs1 4.13%
CC1CCCCC12NC(=O)N(CC(=O)N1CCN(c3ccccc3)CC1)C2=O (stereo not drawn) 0.1%
COC(=O)c1oc2ccc(Br)cc2c1NC(C)=O 1.12%
N#Cc1nc(COc2ccc(-c3ccccc3)cc2)oc1NCc1cccnc1 -4.66%
Cc1ccc(C2CCN(C(=S)Nc3cccc(Cl)c3)C2)cc1 (stereo not drawn) 0.22%
CC(NC(=O)CN1CCN(Cc2ccc(Cl)cc2)C1=O)c1ccc2c(c1)OCCO2 (stereo not drawn) 0.39%
CC(C)(C)C1CCC(=NNC(=O)c2ccc(Br)o2)CC1 (stereo not drawn) 9.69%
CC(c1ccco1)N(C(=O)COc1ccccc1[N+](=O)[O-])c1ccccn1 (stereo not drawn) 1.97%
Nc1ccccc1/C=N\N=C/c1ccccc1N 38.4%
CCOc1ccc(N(CC(=O)NCCc2ccc(F)cc2)S(=O)(=O)c2ccccc2)cc1 0.85%
CCCCC(CC)CNCc1cccn1CCN1CCOCC1 (stereo not drawn) 1.27%
[O-][N+]12CCCCC1CCCC2CO (stereo not drawn) -0.51%
Cc1ccsc1C(=O)N[C@@H](C)c1nnc2ccccn12 1.3%
Cc1ccc(NC(=O)c2cc3ccccc3o2)cc1 25.5%
COc1ccc(/C=N/NC(=O)c2cc(-c3cccc(C)c3)nc3ccccc23)cc1O 21.2%
COc1ccc(C(=O)Nc2cc(S(=O)(=O)N3CCCC3)ccc2Cl)cc1 3.58%
O=C1CCc2cc(S(=O)(=O)Nc3ccc(C(F)(F)F)cc3)cc3c2N1CC3 -2.33%
O=C(Nc1ccccc1Cl)N1CCN(c2ccc3nncn3n2)CC1 -1.87%
COC(=O)CN1C(=O)C(O)=C(C(C)=O)C1c1ccc([N+](=O)[O-])cc1 (stereo not drawn) 0.71%
O=C1CCN(Cc2ccc([N+](=O)[O-])cc2)CCN1[C@H](CO)Cc1ccccc1 0.87%
FC(F)(F)c1cnc(Oc2ccccc2-c2nnc(-c3ccc(Cl)cc3)o2)c(Cl)c1 1.03%
COc1cc(OC)cc(-c2nc3ccccc3c(=O)n2NC(=O)c2cccnc2Cl)c1 4.93%
O=C(Nc1cccc(NC(=O)c2cccc(F)c2)c1)c1ccccc1 26.6%
CC1CCc2c(nc3ncnn3c2Nc2ccc(OC(F)(F)F)cc2)C1 (stereo not drawn) 12.3%
CC(C)[C@H](NC(=O)N1c2ccccc2NC(=O)[C@@H]1C(C)C)C(=O)N[C@H](C(=O)O)c1ccccc1 0.48%
COc1ccc(N(CC(=O)N2CCOCC2)S(=O)(=O)c2ccccc2)cc1Cl 0.59%
CN(C)CCN(C(=O)C1CCCCC1)c1nc2cc3c(cc2s1)OCO3 4.17%
O=[N+]([O-])c1ccc2nc(-c3ccccn3)[nH]c2c1 3.58%
COc1ccc(-c2nn(-c3ccccc3)cc2/C=N/Nc2ccccn2)cc1OC 30.3%
c1ccc(-c2csc(N3CCc4ccccc4C3)n2)cc1 14.7%
CCOC(=O)N1CCC(Nc2c(NCCCN3CCN(CC)CC3)c(=O)c2=O)CC1 0.42%
COC(=O)c1c(C)oc2ccc(N(C(=O)Oc3ccccc3)S(=O)(=O)c3ccccc3)cc12 -0.17%
O=C(CC1NCCc2ccccc21)Nc1cccc(Cl)c1 (stereo not drawn) 8.99%
CO/N=C/c1ccc(N2CCN(C(=O)c3cccc(Cl)c3)CC2)c([N+](=O)[O-])c1 -0.18%
O=C(OCC(=O)N1CCN(C(=O)c2ccco2)CC1)c1cccc(O)c1 4.27%
Cc1ccc(NC(=O)C2CCC(C(C)(C)C)CC2)cc1S(=O)(=O)N1CCOCC1 (stereo not drawn) 1.24%
COc1ccc2sc(-c3ccc(S(C)(=O)=O)cc3)c(C#Cc3cncn3C)c2c1 39.3%
Cc1ccc(N=Cc2c(O)cc(C)oc2=O)c(C)c1 -0.65%
COc1cc(S(=O)(=O)N2CCN=C2c2ccccc2)ccc1Cl 1.21%
O=S(=O)(Nc1ccc(O)c2ccccc12)c1ccc(OC(F)(F)F)cc1 33.7%
